Compound activity as filed in PubChem.
Pf apPOL block – Pf-apPOL DNA polymerase inhibition | Recombinant Pf-apPOL, molecular beacon fluorescence, 1.5 h | inhibition, % at 10 µM | 210,000 tested, 0.25% active | AID 1794808
mHTT CaM bind – mHTT-calmodulin interaction abrogation; inhibition, % at 15 µM; 190,000 tested, 3.6% active; AlphaScreen His-mHTT/GST-CaM binding, luminescence; P42858;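 note: 0% = both proteins with DMSO and 100% = one protein alone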
Starred values were filed as active, the others as inactive; ! = not active in a repeat. Most compounds without a hit are left out; they make up all but 3.5% or so of the library. Cut-off read from the data, not from the text of the source: active = inhibition above about 50%; inactive = the rest.

How did CN(C)C=C1Cc2ccccc2C1=O do in these assays?
Pf apPOL block: -11

Results for COCCn1c(=N)c(C(=O)NCc2cccnc2)cc2c(=O)n3ccccc3nc21 ?
Pf apPOL block: -8; mHTT CaM bind: -6

Results for CCc1c(C)nc2[nH]nc(-c3ccccc3)n2c1=O ?
Pf apPOL block: -2; mHTT CaM bind: 2

Results for O=C(CSc1ccc(-c2cccnc2)nn1)Nc1ccc2c(c1)OCO2 ?
Pf apPOL block: 4; mHTT CaM bind: -4

Results for Cc1ccc(CN2CCc3nc(N4CCC(C)CC4)ncc3C2)cc1C ?
Pf apPOL block: 2; mHTT CaM bind: 72*

What do the screens show for `COc1cc2c(cc1OC)C(C)N(c1ccc(N3C(=O)CC(C)C3=O)cc1[N+](=O)[O-])CC2` (centres undefined)?
Pf apPOL block: -15; mHTT CaM bind: 60*

How did CCOc1cc(/C=C2\C(=O)Nc3ccc(Br)cc32)c(Br)cc1OC do in these assays?
Pf apPOL block: 4; mHTT CaM bind: 40

Results for O=[N+]([O-])c1cccc2c1NC(c1ccc(Cl)cc1)C1CC=CC21 (centres undefined) ?
Pf apPOL block: 1; mHTT CaM bind: 86*

What do the screens show for `CC(=O)N(C1=C(N2CCOCC2)C(=O)c2ccccc2C1=O)c1ccccc1`?
Pf apPOL block: 0; mHTT CaM bind: 20

What do the screens show for `CC(NC=C1C(=O)OC(C)(C)OC1=O)C(=O)Nc1ccc([N+](=O)[O-])cc1` (centres undefined)?
Pf apPOL block: 1; mHTT CaM bind: 1

What do the screens show for `CCOc1ccccc1C(=O)Nc1cc(C)ccn1`?
Pf apPOL block: -2; mHTT CaM bind: -16

How did COc1ccc(-c2csc(Nc3cccnc3)n2)cc1 do in these assays?
Pf apPOL block: 11

How did CC1CCc2cc(F)cc3c(O)c(C(=O)NCCN4CCOCC4)c(=O)n1c23 (centres undefined) do in these assays?
Pf apPOL block: -83; mHTT CaM bind: 26

How did O=C(c1ccc(Cl)cc1)N1CCN(c2ccc([N+](=O)[O-])c(N3CCCCC3)c2)CC1 do in these assays?
Pf apPOL block: -2; mHTT CaM bind: -5

Results for CCCN1CCC(=O)N([C@H](COc2ccccc2)CC(C)C)CC1 ?
Pf apPOL block: -3; mHTT CaM bind: 7

Results for O=C(Nc1c2c(nn1-c1ccc(Cl)cc1)CSC2)c1cccs1 ?
Pf apPOL block: -1; mHTT CaM bind: 50*

Results for COc1ccccc1C1N(c2cc(Cl)ccc2OC)C(=O)C2CCCN21 (centres undefined) ?
Pf apPOL block: -2; mHTT CaM bind: 1

What do the screens show for `CC1(c2ccccc2)OC(=O)C(=Cc2ccc(Br)cc2)C(=O)O1` (centres undefined)?
Pf apPOL block: -2; mHTT CaM bind: 1

Results for COc1ccc(C(=O)N2CCc3nc4cc(-c5ccccc5)[nH]n4c(=O)c3C2)c(OC)n1 ?
Pf apPOL block: -1; mHTT CaM bind: -3

Results for CN(C)CCOC(c1ccccc1)c1ccc(Cl)cc1 (centres undefined) ?
Pf apPOL block: -8; mHTT CaM bind: -1

What do the screens show for `O=S(=O)(NCC1(c2cccs2)CCOCC1)c1ccc(Cl)s1`?
Pf apPOL block: -2; mHTT CaM bind: -14

Results for Cc1cccc(C(=O)N2CCCC(C(=O)Nc3cccc(C)c3C)C2)c1 (centres undefined) ?
Pf apPOL block: -27; mHTT CaM bind: 33

Results for CC1CC(C)CN(c2cc(NCCCC(=O)O)c3c4c(onc24)-c2ccccc2C3=O)C1 (centres undefined) ?
Pf apPOL block: 0; mHTT CaM bind: 65*

What do the screens show for `O=C(Nc1nccs1)c1cc2cc([N+](=O)[O-])ccc2oc1=Nc1ccc(Cl)cc1`?
Pf apPOL block: -5; mHTT CaM bind: 8

How did CCCCN(CCCNC(=O)CC(C(=O)N1CCc2ccccc21)n1ccnc1)c1ccccc1 (centres undefined) do in these assays?
Pf apPOL block: -6; mHTT CaM bind: 77*

How did CCN(CC)c1ccc(C2N(C(=O)c3ccccc3)CCN2S(=O)(=O)c2ccccc2)cc1 (centres undefined) do in these assays?
Pf apPOL block: 2; mHTT CaM bind: 37

How did O=C1Nc2cc(C(=O)N3CCN(c4cccc(Cl)c4)CC3)ccc2N2CCCCC12 (centres undefined) do in these assays?
Pf apPOL block: 2; mHTT CaM bind: 93*

Results for COc1ccc(OC)c(-c2cc3ccc(OC(=O)C(C)C)cc3oc2=O)c1 ?
Pf apPOL block: -5; mHTT CaM bind: -3

Results for O=[N+]([O-])c1ccc(C2Nc3c(O)cc(Cl)c([N+](=O)[O-])c3C3C=CCC32)cc1 (centres undefined) ?
Pf apPOL block: -5; mHTT CaM bind: 92*

What do the screens show for `CCCC(C(=O)O)N1C(=O)C(=CC=Cc2ccco2)SC1=S` (centres undefined)?
Pf apPOL block: 92*; mHTT CaM bind: 84*

What do the screens show for `CCCC(=O)N1CCC(COc2ccc(C(=O)NC3CC3)cc2)CC1`?
Pf apPOL block: -4; mHTT CaM bind: -2

How did O=C(NC1CCCC1)c1ccc2ncc3c(=O)n(-c4ccc(F)cc4)[nH]c3c2c1 do in these assays?
Pf apPOL block: 0; mHTT CaM bind: 3

How did CCOc1ccccc1CN1CCC(c2nc3cccnc3n2CC)C1 (centres undefined) do in these assays?
Pf apPOL block: -5; mHTT CaM bind: 18

How did Brc1cccc(-c2noc(CSc3nccn3-c3ccccc3)n2)c1 do in these assays?
Pf apPOL block: 0; mHTT CaM bind: 63*

What do the screens show for `Cc1cc([N+](=O)[O-])ccc1NCc1c[nH]c2ccccc12`?
Pf apPOL block: 2; mHTT CaM bind: 69*

Results for Cc1ccccc1-n1nc2c(c1NC(=O)C13CC4CC(CC(C4)C1)C3)CS(=O)(=O)C2 ?
Pf apPOL block: 78*; mHTT CaM bind: 11

How did COc1ccc(CN2CC(C(=O)NC(C)(C)C)CC2=O)cc1 (centres undefined) do in these assays?
Pf apPOL block: -7; mHTT CaM bind: -2

How did c1ccc2c(N3CCOCC3)nc(-c3ccncc3)nc2c1 do in these assays?
Pf apPOL block: 1; mHTT CaM bind: 61*!

Results for CN(C)CCNC(=O)C1CCN(Cc2cc3ccccc3n2Cc2cccc(F)c2)CC1 ?
Pf apPOL block: 3; mHTT CaM bind: 100*

How did N#CCCn1c2ccccc2c2ccccc21 do in these assays?
Pf apPOL block: 0; mHTT CaM bind: -6

What do the screens show for `CCOc1ccccc1/C=C1N=C(/C=C/c2ccc(Cl)cc2)OC/1=O`?
Pf apPOL block: -5; mHTT CaM bind: 4

What do the screens show for `O=C(Nc1nc(-c2cc3ccccc3oc2=O)cs1)c1ccc(Br)s1`?
Pf apPOL block: 75*; mHTT CaM bind: -8

How did O=[N+]([O-])c1ccc(CN2CCN(CCOCCO)CC2)cc1 do in these assays?
Pf apPOL block: 4; mHTT CaM bind: 1

What do the screens show for `O=C(OCc1cc(-c2ccc(F)cc2F)on1)c1ccc(=O)oc1`?
Pf apPOL block: 81*; mHTT CaM bind: 100*

How did CCCCN(CCO)C(=O)C(c1ccccc1)c1ccccc1 do in these assays?
Pf apPOL block: -5; mHTT CaM bind: -1

What do the screens show for `Cc1ccc(C2C(C#N)=C(N)Oc3cc(O)ccc32)cc1` (centres undefined)?
Pf apPOL block: -6; mHTT CaM bind: 10

What do the screens show for `CC1=C(C(=O)Nc2nc3ccccc3s2)C(c2ccc(F)cc2)C2=C(CC(C)(C)CC2=O)N1` (centres undefined)?
Pf apPOL block: -7; mHTT CaM bind: -28

What do the screens show for `CCc1ccc(C(=O)NCCC(O)C(C)(C)C)cc1` (centres undefined)?
Pf apPOL block: -10; mHTT CaM bind: -6

Results for O=C1CSC(c2ccccc2)N1c1cccc(F)c1 (centres undefined) ?
Pf apPOL block: -11; mHTT CaM bind: -6
